# Experimental data reported in PubChem BioAssay (NCATS).
# Values joined by “and” are separate entries in the source; they are usually repeats but may differ in a detail not shown here. Equal entries are not always repeated. Unmarked numbers belong to inactive results. Records with an inconclusive call do not appear. Where a call stands in place of a potency, no number is given. Active and inactive are the calls of the source. Unless noted, calls come from the whole dose curve; as a rule, active = well fitted curve in the direction sought with a large enough effect; inconclusive = small, poorly fitted or top-dose-only effect, or another doubt; inactive = no such curve, though single readings can be large; an effect the other way counts as inactive or inconclusive.
# Key:
# [1] = Cell Viability - HUV-EC-C (AID 542); settings: HUV-EC-C endothelial cell viability, qHTS; series mostly up to 92.2 µM; note: nearly all actives have a fitted effect of over 35% in size
# Summary of the method: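 HUV-EC-C human vascular endothelial cells, 1000/well, exposed to compound for 40 hr at 37 °C in complete medium. Intracellular ATP was read by CellTiter-Glo luminescence. AC50 came from Hill-equation fits of concentration-response data.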
# [2] = Cell Viability - H-4-II-E (AID 543); settings: H-4-II-E rat hepatoma viability; series mostly up to 92.2 µM; note: nearly all actives have a fitted effect of over 35% in size; note: potency is the fitted concentration of half-maximal effect
# Summary of the method: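 Rat hepatoma H-4-II-E cells, 1500 per well, treated 40 h at 37 °C in complete medium. Cellular ATP read by CellTiter-Glo luminescence; AC50 from Hill fits of concentration-response.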
# [3] = Cell Viability - Mesenchymal (AID 546); settings: mesenchymal cells viability, qHTS; series mostly up to 91.7 µM;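 note: cells exposed to compound for 40 hours before reading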
# Summary of the method: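 AC50 values reflect the drop in intracellular ATP in a human kidney mesenchymal line derived from normal glomeruli. Treatment lasts 40 hr at 37 °C in complete medium, and the signal comes from CellTiter-Glo luminescence.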
# [4] = Cellular Toxicity (caspase-3) BJ (AID 658); settings: BJ fibroblasts, luminescence, normalized: DMSO 0%, staurosporine 100%; series mostly up to 91.7 µM
# Summary of the method: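 Readout: Caspase-Glo 3/7 luminescence increase in BJ cells after 16 hr treatment at 37 °C. Staurosporine and tamoxifen served as positive controls; AC50 values came from Hill modelling of data normalized to DMSO and 10 uM staurosporine.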
# [5] = Cellular Toxicity (caspase-3) SK-N-SH (AID 661); settings: SK-N-SH caspase-3 activation, qHTS; series mostly up to 91.7 µM
# Summary of the method: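 Human SK-N-SH neuroblastoma cells, 1500/well, were exposed to compounds for 16 hours at 37 °C. Caspase-Glo 3/7 luminescence was normalized to DMSO (basal) and 10 uM staurosporine (100%), and AC50 came from a Hill fit.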
# [6] = Cellular Toxicity (caspase-3) H-4-II-E (AID 663); settings: H-4-II-E rat hepatoma; Potency: caspase-3 activation; series mostly up to 92.2 µM;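 note: cells exposed to compound for 16 hr before readout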
# Summary of the method: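 Apoptosis induction is scored as increased luminescence from caspase 3/7 substrate cleavage in rat hepatoma H-4-II-E cells exposed to compound for 16 hr. Activity is scaled between DMSO and 100 uM tamoxifen.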
# [7] = Cellular Toxicity (caspase-3) N2a (AID 665); settings: N2a cells, luminescence, normalized: DMSO 0%, 10 µM staurosporine 100%; series mostly up to 92.2 µM;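 note: compound exposure lasted 16 h at 37 °C before readout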
# Summary of the method: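 Mouse N2a neuroblastoma cells, 1500 per well, treated 16 h at 37 °C in complete medium; caspase-3/7 activity by Caspase-Glo luminescence after 1 h. Normalized to DMSO and 10 uM staurosporine; AC50 from Hill fits.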
# [8] = Cellular Toxicity (caspase-3) NIH 3T3 (AID 666); settings: NIH 3T3 caspase-3 activation, apoptosis/toxicity; series mostly up to 92.2 µM
# Summary of the method: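 Mouse NIH 3T3 fibroblasts (1000/well) treated 16 h at 37 C; caspase-3/7 activity measured by Caspase-Glo 3/7 luminescence after 20 min. Normalized to DMSO and 100 uM tamoxifen; AC50 from Hill fits.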
# [9] = Cellular Toxicity (caspase-3) Renal Proximal Tubule (AID 667); settings: renal proximal tubule cells; series mostly up to 91.7 µM;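 note: cells exposed to compound for 16 hours at 37 °C before detection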
# Summary of the method: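 Luminescent caspase 3/7 signal from peptide-aminoluciferin cleavage measures apoptosis in freshly isolated rat kidney proximal tubule cells after 16 h compound exposure. Concentration-response data are normalized to DMSO and 10 uM staurosporine, and AC50 values come from Hill equation fits.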
# [10] = Cell Viability - LYMP2-019 (AID 973); settings: LYMP2-019 lymphoblastoid cell line viability; series mostly up to 92.2 µM;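 note: cells exposed to compound for 24 h at 37 °C; nearly all actives have a fitted effect of over 55% in size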
# Summary of the method: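 Human lymphoblastoid LYMP2-019 cells (2500/well) preincubated 5 h at 37 C, then treated 24 h at 37 C in complete medium. Viability by CellTiter-Glo ATP luminescence after 30 min at room temperature; AC50 from Hill fits.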
# [11] = Cell Viability - LYMP2-023 (AID 975); settings: LYMP2-023 lymphoblastoid cell viability; series mostly up to 92.2 µM;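 note: cells exposed to compound for 24 hours at 37 °C; nearly all actives have a fitted effect of over 55% in size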; note: potency is the fitted concentration of half-maximal effect
# Summary of the method: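 LYMP2-023 human lymphoblastoid cells, 2500/well, preincubated 5 hr at 37 C, then compound-treated 24 hr at 37 C in complete medium. CellTiter-Glo luminescence (ATP) after 30 min at room temperature; AC50 from Hill-equation fits; tetraoctylammonium bromide positive control.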
# [12] = Cell Viability - LYMP2-006 (AID 978); settings: LYMP2-006 lymphoblastoid cell viability, qHTS; series mostly up to 92.2 µM;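 note: cells exposed to compound for 24 hours; nearly all actives have a fitted effect of over 60% in size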; note: potency is the fitted concentration of half-maximal effect
# Summary of the method: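 qHTS, 1536-well; 2500 cells/well, 5 hr 37 C; cpd 24 hr 37 C; CellTiter-Glo 30 min RT; luminescence. Tetraoctylammonium bromide pos. ctrl. AC50 via Hill eqn.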
# [13] = Cell Viability - LYMP2-007 (AID 979); settings: LYMP2-007 lymphoblastoid cell viability; series mostly up to 92.2 µM;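 note: cells exposed to compound for 24 h before reading; nearly all actives have a fitted effect of over 60% in size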; note: potency is the fitted concentration of half-maximal effect
# Summary of the method: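 Human lymphoblastoid LYMP2-007 cells (2500/well) preincubated 5 h at 37 C, then treated 24 h at 37 C in complete medium. Viability by CellTiter-Glo ATP luminescence after 30 min at room temperature; AC50 from Hill fits.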
# [14] = Cell Viability - LYMP2-008 (AID 980); settings: LYMP2-008 lymphoblastoid cell viability, qHTS; series mostly up to 92.2 µM; note: nearly all actives have a fitted effect of over 60% in size; note: potency is the fitted concentration of half-maximal effect
# Summary of the method: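 LYMP2-008 lymphoblastoid cells (2500/well) plated 5 h, then treated 24 h at 37 C in complete medium. Viability read as intracellular ATP by CellTiter-Glo luminescence after 30 min at room temperature; AC50 from Hill fits.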
# [15] = Cell Viability - LYMP2-014 (AID 983); settings: LYMP2-014 lymphoblastoid cells, viability qHTS; series mostly up to 92.2 µM;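 note: cells exposed to compound for 24 h at 37 °C; nearly all actives have a fitted effect of over 50% in size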; note: potency is the fitted concentration of half-maximal effect
# Summary of the method: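 LYMP2-014 human lymphoblastoid cells, 2500/well, treated 24 h at 37 C in complete medium; viability by CellTiter-Glo ATP luminescence after 30 min at room temperature. AC50 from Hill fits of qHTS concentration-response; tetraoctylammonium bromide positive control.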
# [16] = biological target: Peroxisome proliferator-activated receptor gamma (Homo sapiens) (UniProt P37231); test: qHTS assay for small molecule agonists of peroxisome proliferator-activated receptor gamma signaling (AID 588536; active = well fitted curve in the direction sought with a large enough effect in the signal ratio, with a control signal flat, not every such curve was filed as active; the % refers to the signal ratio); settings: HEK293 PPARg-UAS-bla, beta-lactamase ratio, 16 h, percent of rosiglitazone response, DMSO as zero; series mostly up to 76.7 µM
# Summary of the method: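 Test agents, titrated, stimulated HEK293 UAS-bla cells overnight (16 h, 37 C). Substrate CCF4 was then added for two hours at room temperature before fluorescence reading.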
# [17] = biological target: Voltage-gated inwardly rectifying potassium channel KCNH2 (Homo sapiens) (UniProt Q12809); test: qHTS Assay for Small Molecule Inhibitors of the Human hERG Channel Activity (AID 588834); settings: U2OS BacMam hERG, FluxOR thallium flux fluorescence; series mostly up to 92.2 µM;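 note: top concentration of the series differs between compounds; lower thallium flux fluorescence means stronger hERG block; nearly all actives have a fitted effect of over 50% in size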
# Summary of the method: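 Concentration-response qHTS measuring drop in thallium-sensitive dye signal. U2OS cells carrying BacMam hERG; compound exposure ~10 min, then stimulation buffer and 2 min read at 1 sec intervals.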
# [18] = qHTS assay for cell viability of HEK293 cells (AID 743288); settings: ATP luminescence (CellTiter-Glo), 18 h, active compounds read low; note: nearly all actives have a fitted effect of over 50% in size
# Summary of the method: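 Environmental chemicals tested in qHTS format against parental HEK293 cells; 18 h treatment, 37 C; read-out ATP luminescence (CellTiter-Glo), 30 min RT development.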
# [19] = biological target: Nuclear receptor subfamily 1 group I member 2 (Rattus norvegicus) (UniProt Q9R1A7); test: qHTS assay for small molecule activators of the rat pregnane X receptor (rPXR) signaling pathway (AID 651751; call rule not given here); settings: rPXR reporter cells, luciferase (One-Glo), 24 h
# [20] = Cell Viability - LYMP2-020 (AID 986); settings: series mostly up to 92.2 µM;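 note: cells exposed to compound for 24 h at 37 °C; nearly all actives have a fitted effect of over 55% in size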; note: potency is the fitted concentration of half-maximal effect
# Summary of the method: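 Human lymphoblastoid LYMP2-020 cells (2500/well) preincubated 5 h at 37 C, then treated 24 h at 37 C. Viability measured as intracellular ATP by CellTiter-Glo luminescence after 30 min at room temperature; AC50 from Hill fits.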
# Chain of Voltage-gated inwardly rectifying potassium channel KCNH2 (Homo sapiens) (Q12809 whole entry, looked up): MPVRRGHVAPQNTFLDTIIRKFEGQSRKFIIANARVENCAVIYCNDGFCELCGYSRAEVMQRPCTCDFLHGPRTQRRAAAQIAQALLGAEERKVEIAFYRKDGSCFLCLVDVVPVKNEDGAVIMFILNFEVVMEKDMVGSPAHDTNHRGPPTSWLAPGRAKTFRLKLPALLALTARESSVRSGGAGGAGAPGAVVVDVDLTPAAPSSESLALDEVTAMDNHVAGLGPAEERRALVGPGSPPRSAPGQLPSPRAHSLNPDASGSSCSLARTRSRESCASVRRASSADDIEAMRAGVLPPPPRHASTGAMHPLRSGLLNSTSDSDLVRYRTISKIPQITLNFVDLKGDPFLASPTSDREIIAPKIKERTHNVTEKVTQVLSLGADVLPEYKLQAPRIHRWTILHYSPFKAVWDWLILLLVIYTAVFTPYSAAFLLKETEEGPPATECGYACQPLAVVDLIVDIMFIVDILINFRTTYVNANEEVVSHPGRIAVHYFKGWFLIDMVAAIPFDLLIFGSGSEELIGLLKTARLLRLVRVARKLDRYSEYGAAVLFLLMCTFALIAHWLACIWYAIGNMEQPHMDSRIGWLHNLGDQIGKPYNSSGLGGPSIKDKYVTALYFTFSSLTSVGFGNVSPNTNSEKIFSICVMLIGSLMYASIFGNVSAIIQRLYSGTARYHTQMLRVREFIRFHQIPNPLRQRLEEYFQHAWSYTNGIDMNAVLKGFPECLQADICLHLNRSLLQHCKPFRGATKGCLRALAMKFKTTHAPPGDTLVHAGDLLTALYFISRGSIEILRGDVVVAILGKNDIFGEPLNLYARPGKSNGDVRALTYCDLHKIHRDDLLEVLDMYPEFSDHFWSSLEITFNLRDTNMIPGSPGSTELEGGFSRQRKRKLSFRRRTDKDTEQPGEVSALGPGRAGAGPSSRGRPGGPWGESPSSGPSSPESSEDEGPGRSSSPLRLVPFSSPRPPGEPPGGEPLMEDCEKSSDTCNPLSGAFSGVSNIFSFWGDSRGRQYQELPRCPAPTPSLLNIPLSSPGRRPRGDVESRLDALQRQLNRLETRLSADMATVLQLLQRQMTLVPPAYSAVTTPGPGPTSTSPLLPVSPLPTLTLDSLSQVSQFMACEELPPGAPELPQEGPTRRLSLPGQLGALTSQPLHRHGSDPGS
# Chain of Peroxisome proliferator-activated receptor gamma (Homo sapiens) (P37231 whole entry, looked up): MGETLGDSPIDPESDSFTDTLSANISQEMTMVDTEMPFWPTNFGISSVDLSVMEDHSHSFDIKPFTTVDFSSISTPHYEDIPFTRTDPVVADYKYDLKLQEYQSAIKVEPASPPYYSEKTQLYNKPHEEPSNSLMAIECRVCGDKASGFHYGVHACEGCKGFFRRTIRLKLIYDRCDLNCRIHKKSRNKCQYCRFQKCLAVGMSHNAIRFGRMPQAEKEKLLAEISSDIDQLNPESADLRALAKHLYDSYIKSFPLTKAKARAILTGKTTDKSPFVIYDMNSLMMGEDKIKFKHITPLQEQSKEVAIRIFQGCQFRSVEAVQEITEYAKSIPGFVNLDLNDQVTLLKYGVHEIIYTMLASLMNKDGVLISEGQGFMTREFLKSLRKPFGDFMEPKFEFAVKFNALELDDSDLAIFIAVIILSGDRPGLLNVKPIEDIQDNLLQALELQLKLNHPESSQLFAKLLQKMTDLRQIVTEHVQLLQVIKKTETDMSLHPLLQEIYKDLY
# Chain of Nuclear receptor subfamily 1 group I member 2 (Rattus norvegicus) (Q9R1A7 whole entry, looked up): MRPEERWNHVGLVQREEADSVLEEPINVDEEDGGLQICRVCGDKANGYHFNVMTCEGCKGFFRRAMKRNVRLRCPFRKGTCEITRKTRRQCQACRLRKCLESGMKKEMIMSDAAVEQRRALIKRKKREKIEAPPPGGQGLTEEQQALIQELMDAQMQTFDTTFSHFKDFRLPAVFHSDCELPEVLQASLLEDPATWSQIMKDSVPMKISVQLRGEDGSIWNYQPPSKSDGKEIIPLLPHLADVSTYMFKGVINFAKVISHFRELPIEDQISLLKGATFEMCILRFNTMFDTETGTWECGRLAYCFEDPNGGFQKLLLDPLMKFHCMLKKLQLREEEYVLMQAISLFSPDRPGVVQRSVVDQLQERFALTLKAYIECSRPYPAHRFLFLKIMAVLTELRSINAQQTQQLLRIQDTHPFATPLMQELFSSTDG
Compound,Potency [1],Potency [2],Potency [3],outcome [4],Potency [5],Potency [6],outcome [7],Potency [8],outcome [9],Potency [10],Potency [11],Potency [12],Potency [13],Potency [14],Potency [15],outcome [16],Potency [17],max response [18],max response [19],Potency [20]
CC(Cl)CCl (stereo not given),inactive,inactive,inactive,inactive,inactive,inactive,inactive,inactive,inactive,inactive,inactive,inactive,inactive,inactive,inactive,inactive,inactive,-4.06%,3.07%,–
S=c1[nH]c2ccccc2[nH]1,inactive,inactive,inactive,–,–,–,–,inactive,inactive,inactive,inactive,–,inactive,inactive,inactive,inactive,inactive,7.64%,-7.5%,inactive
O=[N+]([O-])c1cccc(CCl)c1,–,50.1 µM (active),inactive,inactive,inactive,inactive,–,–,inactive,–,inactive,inactive,–,inactive,–,–,inactive,-20.5%,-4.81%,–
Nc1ccc(-c2ccc(N)c(Cl)c2)cc1Cl,–,31.6 µM (active),–,inactive,inactive,inactive,inactive,inactive,inactive,inactive,inactive,inactive,inactive,inactive,inactive,inactive,inactive,–,–,inactive
COC(C)(C)C,inactive,inactive,inactive,inactive,inactive,inactive,inactive,–,inactive,–,inactive,inactive,inactive,–,inactive,–,inactive,-5.4%,3.77%,inactive
OCC(Cl)CCl (stereo not given),inactive,inactive,inactive,inactive,inactive,inactive,inactive,inactive,–,inactive,inactive,inactive,–,inactive,inactive,inactive,inactive,–,2.56%,inactive
Nc1ccc(Oc2ccc(N)cc2)cc1,–,–,inactive,inactive,inactive,inactive,inactive,inactive,inactive,inactive,inactive,inactive,inactive,inactive,inactive,inactive,inactive,-1.7% and -3.88%,6.46% and 5.6%,inactive
Oc1ccc(Cl)c(Cl)c1,inactive,inactive,–,inactive,inactive,–,–,inactive,–,inactive,inactive,inactive,inactive,inactive,–,inactive,inactive,7.88%,-0.245%,inactive
N#C/C=C/C#N,–,50.1 µM (active),–,inactive,inactive,inactive,inactive,inactive,–,–,39.8 µM (active),25.1 µM (active),39.8 µM (active),39.8 µM (active),39.8 µM (active),–,inactive,–,-4.77%,31.6 µM (active)
N#CCc1ccccc1,inactive,inactive,inactive,inactive,–,inactive,inactive,inactive,inactive,inactive,inactive,inactive,inactive,inactive,inactive,inactive,inactive,–,1.21%,inactive
ClC(Cl)c1ccccc1,inactive,inactive,inactive,inactive,inactive,inactive,inactive,inactive,inactive,inactive,inactive,inactive,–,inactive,inactive,inactive,inactive,-9.22%,3.54%,inactive
C=CCOCC1CO1 (stereo not given),inactive,inactive,inactive,inactive,inactive,inactive,inactive,–,inactive,inactive,–,inactive,inactive,inactive,–,inactive,inactive,-5.74%,-1.61%,inactive
[C-]1=CC=CC1.[C-]1=CC=CC1.[Cl-].[Cl-].[Ti+4],inactive,inactive,–,inactive,inactive,inactive,inactive,inactive,–,–,–,–,–,–,–,–,inactive,-17.8%,–,–
CCCCCCCCCCCOC(=O)c1ccccc1C(=O)OCCCCCCCCCCC,inactive,inactive,inactive,–,inactive,inactive,–,inactive,–,inactive,inactive,inactive,inactive,inactive,inactive,inactive,inactive,3%,1.44%,inactive
Oc1cc(Cl)c(Cl)c(Cl)c1,–,63.1 µM (active),inactive,inactive,inactive,inactive,inactive,–,inactive,–,–,–,–,–,inactive,–,–,-15.1%,-2.97%,–
c1ccc(P(c2ccccc2)c2ccccc2)cc1,inactive,inactive,inactive,inactive,inactive,–,inactive,inactive,inactive,–,inactive,inactive,inactive,inactive,inactive,inactive,–,-11.3%,2.64%,inactive
C=CC(=O)OCCO,–,–,inactive,inactive,inactive,inactive,inactive,inactive,inactive,–,inactive,–,–,–,–,–,inactive,-1.05%,0.767%,–
CN(C)c1ccc(N=Nc2ccccc2)cc1,inactive,–,inactive,inactive,inactive,inactive,inactive,–,inactive,inactive,inactive,inactive,inactive,–,inactive,inactive,inactive,-8.55%,–,inactive
CCCN(CCC)c1c([N+](=O)[O-])cc(C(F)(F)F)cc1[N+](=O)[O-],inactive,inactive,inactive,inactive,inactive,inactive,inactive,–,inactive,inactive,inactive,inactive,inactive,inactive,inactive,inactive,–,12.8% and -6.09%,–,inactive
Cc1cc(C)cc(OP(=O)(Oc2cc(C)cc(C)c2)Oc2cc(C)cc(C)c2)c1,inactive,inactive,inactive,inactive,inactive,inactive,inactive,inactive,inactive,inactive,–,inactive,inactive,inactive,inactive,–,–,-21.5%,–,inactive
CC(C#N)CCC#N (stereo not given),inactive,inactive,inactive,inactive,inactive,inactive,inactive,inactive,inactive,inactive,inactive,inactive,inactive,inactive,inactive,inactive,–,-7.04%,3.89%,inactive
Nc1c(Br)cc([N+](=O)[O-])cc1[N+](=O)[O-],inactive,–,–,inactive,–,inactive,inactive,–,inactive,inactive,inactive,inactive,–,inactive,inactive,–,inactive,-10.1%,14.9%,inactive
[O-][Cl+2]([O-])O,inactive,inactive,–,inactive,inactive,inactive,inactive,inactive,inactive,inactive,inactive,inactive,inactive,inactive,inactive,inactive,inactive,-5.12%,2.81%,inactive
Nc1ccc([N+](=O)[O-])cc1N,inactive,inactive,inactive,inactive,inactive,inactive,inactive,inactive,inactive,–,inactive,inactive,inactive,inactive,inactive,inactive,inactive,7.69% and 2.35%,-5.6% and -2.56%,inactive
